An excerpt weighted towards active compounds, which were near 1.4% of everything screened.
AmpC no deterg = blocks E. coli AmpC beta-lactamase in detergent-free assay | P00811 | AmpC nitrocefin hydrolysis, absorbance 480 nm, 0.0001% Triton | Potency, µM (series often up to 57.1 µM), actives largely listed as inhibitors | 330,000 tested, 0.52% active; also: nearly all actives have a fitted effect of over 20% in size
Target sequence (P00811 whole entry, looked up): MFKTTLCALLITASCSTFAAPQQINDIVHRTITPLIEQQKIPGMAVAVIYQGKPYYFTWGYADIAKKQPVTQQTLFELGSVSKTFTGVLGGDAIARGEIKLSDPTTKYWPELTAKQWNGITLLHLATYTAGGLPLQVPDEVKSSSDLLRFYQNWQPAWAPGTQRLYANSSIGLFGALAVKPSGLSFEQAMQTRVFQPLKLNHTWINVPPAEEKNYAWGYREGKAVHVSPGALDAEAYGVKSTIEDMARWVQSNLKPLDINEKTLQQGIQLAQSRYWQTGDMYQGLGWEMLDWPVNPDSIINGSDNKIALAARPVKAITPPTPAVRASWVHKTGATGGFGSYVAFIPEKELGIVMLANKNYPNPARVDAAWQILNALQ
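AmpC (5.3 nM in the dispensed reagent) in 20 mM phosphate pH 7.0 with 0.01% (detergent screen) or 0.0001% Triton X-100 was preincubated with compounds for 15 min at room temperature. Nitrocefin was then added from an 800 uM solution, and hydrolysis was followed at 480 nm.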
RE007 growth inh = less growth of the S. pombe RE007 Vpr strain; 360,000 tested, 0.21% active; AID 651644; Potency, µM (titrated, usually from 92.2 µM), actives largely listed as inhibitors; S. pombe RE007 Vpr strain, BacTiter-Glo ATP luminescence, 24 h; active = well fitted falling curve with a large enough effect; inconclusive = small, poorly fitted or top-dose-only effect; inactive = no such curve, though single readings can be large or run the other way; also: nearly all actives have a fitted effect of over 50% in size
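Fission yeast RE007 carrying one integrated HIV-1 vpr copy, seeded at OD 0.01 in PMG+AL medium with 23 nL pinned compound. Grown 24 h at 30 degrees; viability read by BacTiter-Glo luminescence after 5 min.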
Giardia FBPA inh-1 = inhibitors of Giardia lamblia fructose-1,6-bisphosphate aldolase. 290,000 tested, 0.71% active. purified Giardia FBPA. Potency, µM (top dose mostly 59.6 µM), most hits filed as inhibitors; also: nearly all actives have a fitted effect of over 55% in size
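40 nM FBPA preincubated 10 min at RT with compound (up to 57.5 uM final), then substrate plus GAPDH/TPI/NAD/arsenate coupling and diaphorase/resazurin added. Fluorescence read after 20 min at RT, 525/598 nm.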
LmPK inh = blocks Leishmania mexicana pyruvate kinase activity | purified LmPK, Kinase-Glo ATP luminescence, 1 h | Potency, µM (top dose mostly 57.5 µM), hits mostly inhibitors | 290,000 tested, 0.37% active | AID 1721
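ATP generated from ADP (0.1 mM) and PEP (0.5 mM) by 0.1 nM LmPK over 1 h at room temperature (pH 7.2 imidazole buffer) was detected by coupled luciferase luminescence. Values were normalized to uninhibited and no-enzyme wells.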
Tb PYK inh = T. brucei pyruvate kinase inhibition; 410,000 tested, 0.12% active; TbPYK enzyme, Kinase-Glo Plus ATP luminescence, 45 min; AID 624173; Potency, µM (titrated, usually from 76.8 µM), actives largely listed as inhibitors; also: nearly all actives have a fitted effect of over 50% in size
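Screened from lowest to highest concentration, compounds were pinned into TbPYK/substrate mixtures, and ADP (130 uM final) was added. Plates sat at room temperature for 45 min prior to Kinase-Glo Plus detection by luminescence.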
AmpC detergent = AmpC beta-lactamase inhibition with detergent present; AmpC hydrolysis of nitrocefin, absorbance 480 nm, 0.01% Triton; Potency, µM (series often up to 114 µM), actives largely listed as inhibitors; 370,000 tested, 0.041% active; also: nearly all actives have a fitted effect of over 25% in size
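20 mM phosphate pH 7.0 + 0.01% (detergent screen) or 0.0001% Triton X-100; 5.3 nM AmpC reagent; cpd preinc 15 min RT; nitrocefin (800 uM stock) to start; A480 q20 s × 4 min; Activity was normalised to no-enzyme and no-compound control wells.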
Giardia growth = blocks growth of Giardia lamblia trophozoites; shares compounds with Giardia FBPA inh-1; Giardia lamblia trophozoite growth inhibition; Potency, µM (series often up to 57.5 µM), actives largely listed as inhibitors; 1,500 tested, 5% active;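 also: trophozoites exposed to compound for 48 h at 37 °C; nearly all actives have a fitted effect of over 70% in size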
Mammal cell tox = mammalian cytotoxicity of Giardia aldolase inhibitor hits. shares compounds with Giardia FBPA inh-1. mammalian cell viability counter-screen, qHTS. Potency, µM (top dose mostly 57.5 µM), actives largely listed as inhibitors. 1,500 tested, 4% active. AID 2786;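 also: Chinese hamster ovary cells used as mammalian cytotoxicity surrogate; viability measured as cellular ATP by luminescence; compound exposure lasted 48 h before reading; nearly all actives have a fitted effect of over 60% in size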
Giardia FBPA inh-2 = confirmation of Giardia fructose-bisphosphate aldolase inhibitors; shares compounds with Giardia FBPA inh-1; purified Giardia aldolase enzyme activity, qHTS; Potency, µM (titrated, usually from 57.5 µM), most hits filed as inhibitors; 1,500 tested, 5% active; AID 2787; also: nearly all actives have a fitted effect of over 45% in size
Rabbit aldolase = selectivity test for Giardia aldolase inhibitors: rabbit aldolase | Potency, µM (titrated, usually from 57.5 µM), hits mostly inhibitors | AID 2794 | Rabbit muscle FBPA enzyme inhibition, selectivity counter-screen | shares compounds with Giardia FBPA inh-1 | 1,500 tested, 4% active; also: nearly all actives have a fitted effect of over 60% in size
GAPDH coupling = counter-screen for Giardia aldolase inhibitors: GAPDH coupling enzyme; shares compounds with Giardia FBPA inh-1; GAPDH coupling enzyme counterscreen, biochemical, qHTS; Potency, µM (highest dose often 57.5 µM), actives largely listed as inhibitors; 1,500 tested, 6% active; also: nearly all actives have a fitted effect of over 55% in size
Of the large screens only hits and unclear results are named; the others gave an inactive call (follow-up assays come after a bar, where shown); [ ] = dose if it differs, or a comment. Unless noted, calls follow the shape of the dose curve; as a rule, active = well fitted curve in the direction sought with a large enough effect; inconclusive = small, poorly fitted or top-dose-only effect, or another doubt; inactive = no such curve, though single readings can be large; an effect the other way counts as inactive or inconclusive.

C[C@H](NC(=O)[C@H]1N2C(=O)c3ccccc3C2SC1(C)C)C(=O)N1CCCCC1 (stereo partly drawn)	Giardia FBPA inh-1 20µM | Giardia growth inactive | Mammal cell tox inactive | Giardia FBPA inh-2 inactive | Rabbit aldolase inactive | GAPDH coupling inconclusive
CC(C)c1cccc(OCCCCN(C)C)c1	Giardia FBPA inh-1 16µM | Giardia growth inconclusive | Mammal cell tox inactive | Giardia FBPA inh-2 inactive | Rabbit aldolase inactive | GAPDH coupling inactive
N[C@@H](C(=O)N[C@H]1C(=O)N2C(C(=O)O)=C(Cl)CC[C@H]12)c1ccccc1	none (no result: AmpC no deterg, RE007 growth inh, Giardia FBPA inh-1, LmPK inh, AmpC detergent)
COc1ccc(CN2CCN(Cc3ccco3)CC2)c(OC)c1	Giardia FBPA inh-1 12.6µM | Giardia growth inconclusive | Mammal cell tox inactive | Giardia FBPA inh-2 inactive | Rabbit aldolase inactive | GAPDH coupling inactive
O=S1(=O)CCN(Cc2csc(-c3cccs3)n2)CC1	LmPK inh inconclusive
O=C(NC(=S)Nc1ccccc1[N+](=O)[O-])c1ccco1	Giardia FBPA inh-1 16µM, AmpC detergent inconclusive | Giardia growth 35µM | Mammal cell tox inactive | Giardia FBPA inh-2 inactive | Rabbit aldolase inactive | GAPDH coupling inactive
Cc1c(OCC(F)(F)F)ccnc1CS(=O)c1nc2ccccc2[nH]1 (stereo not drawn)	AmpC detergent inconclusive
CCN(CC)C(=S)NC(=O)c1cc(OC)c(OC)c(OC)c1	Giardia FBPA inh-1 18µM | Giardia growth inactive | Mammal cell tox inactive | Giardia FBPA inh-2 inactive | Rabbit aldolase inactive | GAPDH coupling inactive
Cc1nn(C)c(C(=O)NC(=S)Nc2ccc([N+](=O)[O-])cc2)c1Cl	Giardia FBPA inh-1 13µM | Giardia growth inactive[10.4 µM] | Mammal cell tox inactive | Giardia FBPA inh-2 inactive | Rabbit aldolase inactive | GAPDH coupling inactive
Cc1oc(C)c2c(=O)ccc3c(c12)OC(N)=C(C#N)C3c1ccccc1Cl (stereo not drawn)	Giardia FBPA inh-1 11µM | Giardia growth inactive | Mammal cell tox inactive | Giardia FBPA inh-2 inactive | Rabbit aldolase inactive | GAPDH coupling inactive
COc1cc(/C=N/n2c(=S)[nH]nc(C)c2=O)cc([N+](=O)[O-])c1O	Giardia FBPA inh-1 15.8µM | Giardia growth inconclusive | Mammal cell tox inactive | Giardia FBPA inh-2 inactive | Rabbit aldolase inactive | GAPDH coupling inactive
CC(C)CCn1c(=O)c2ccccc2n2c(=S)[nH]nc12	Tb PYK inh inconclusive
Cc1ccccc1NC(=S)NNC(=O)c1ccco1	Giardia FBPA inh-1 7.9µM | Giardia growth inconclusive | Mammal cell tox inactive | Giardia FBPA inh-2 inactive | Rabbit aldolase inactive | GAPDH coupling inactive
O=C(NC(=S)Nc1ccc(CN2CCOCC2)cc1)c1cccc([N+](=O)[O-])c1	none
Cc1n[nH]c(=S)n(/N=C/c2cccc([N+](=O)[O-])c2)c1=O	Giardia FBPA inh-1 inconclusive
O=C(CCC1N=C2c3ccccc3N=C(SCc3ccccc3F)N2C1=O)NCc1ccccc1 (stereo not drawn)	none (no result: AmpC no deterg, RE007 growth inh, Giardia FBPA inh-1, LmPK inh)

Assay outcomes as filed in PubChem BioAssay.
